Where two headings read alike, the source gives them in different places.
Assays:
FGFR1 = settings: concentration: 1 μM, replicates: in singlicate; n = 1
FGFR2 = settings: concentration: 1 μM, replicates: in singlicate; n = 1
FGFR3 = settings: concentration: 1 μM, replicates: in singlicate; n = 1
FGFR4 = settings: concentration: 1 μM, replicates: in singlicate; n = 1
FGR = settings: concentration: 1 μM, replicates: in singlicate; n = 1
FLT1 = settings: concentration: 1 μM, replicates: in singlicate; n = 1
FLT3-autoinhibited = settings: concentration: 1 μM, replicates: in singlicate; n = 1
FLT3 = settings: concentration: 1 μM, replicates: in singlicate; n = 1
FLT4 = settings: concentration: 1 μM, replicates: in singlicate; n = 1
FRK = settings: concentration: 1 μM, replicates: in singlicate; n = 1
FYN = settings: concentration: 1 μM, replicates: in singlicate; n = 1
GAK = settings: concentration: 1 μM, replicates: in singlicate; n = 1
GCN2(Kin.Dom.2,S808G) = tested on: T1, GCN2(Kin.Dom.2,S808G); settings: concentration: 1 μM, replicates: in singlicate; n = 1
T1 construct: gene EIF2AK4

GRK1 = settings: concentration: 1 μM, replicates: in singlicate; n = 1
GRK2 = tested on: T2, GRK2; settings: concentration: 1 μM, replicates: in singlicate; n = 1
T2 construct: gene ADRBK1

GRK3 = tested on: T3, GRK3; settings: concentration: 1 μM, replicates: in singlicate; n = 1
T3 construct: gene ADRBK2

GRK4 = settings: concentration: 1 μM, replicates: in singlicate; n = 1
GRK7 = settings: concentration: 1 μM, replicates: in singlicate; n = 1
GSK3A = settings: concentration: 1 μM, replicates: in singlicate; n = 1
GSK3B = settings: n = 1
[1] = concentration: 1 μM, replicates: in singlicate
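Note: KINOMEscan kinase panel screen.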

## COc1cc(Nc2nccc(-c3c(-c4cccc(NC(=O)c5c(F)cccc5F)c4)nn4ccccc34)n2)cc(OC)c1OC [GSK323521]
FGFR1
  %Inh: 17%
FGFR2
  %Inh: 0%
FGFR3
  %Inh: 12%
FGFR4
  %Inh: 0%
FGR
  %Inh: 27%
FLT1
  %Inh: 41%
FLT3-autoinhibited
  %Inh: 0%
FLT3
  %Inh: 98.4%
FLT4
  %Inh: 20%
FRK
  %Inh: 11%
FYN
  %Inh: 23%
GAK
  %Inh: 28%
GCN2(Kin.Dom.2,S808G)
  %Inh: 29%
GRK1
  %Inh: 13%
GRK2
  %Inh: 0%
GRK3
  %Inh: 0%
GRK4
  %Inh: 16%
GRK7
  %Inh: 0%
GSK3A
  %Inh: 0%
GSK3B; [1]
  %Inh: 23%

## Cc1ccc(F)c(C(=O)Nc2cccc(-c3nn4ccccc4c3-c3ccnc(Nc4cccc(F)c4)n3)c2)c1F [GSK361061]
FGFR1
  %Inh: 19%
FGFR2
  %Inh: 0%
FGFR3
  %Inh: 21%
FGFR4
  %Inh: 11%
FGR
  %Inh: 91.4%
FLT1
  %Inh: 94.5%
FLT3-autoinhibited
  %Inh: 0%
FLT3
  %Inh: 78%
FLT4
  %Inh: 82%
FRK
  %Inh: 86%
FYN
  %Inh: 58%
GAK
  %Inh: 52%
GCN2(Kin.Dom.2,S808G)
  %Inh: 11%
GRK1
  %Inh: 0%
GRK2
  %Inh: 0%
GRK3
  %Inh: 0%
GRK4
  %Inh: 25%
GRK7
  %Inh: 0%
GSK3A
  %Inh: 12%
GSK3B; [1]
  %Inh: 21%

## O=C(Nc1cccc(-c2nn3ccccc3c2-c2ccnc(Nc3cccc(F)c3)n2)c1)c1c(F)ccc(F)c1Cl [GSK357952]
FGFR1
  %Inh: 14%
FGFR2
  %Inh: 0%
FGFR3
  %Inh: 19%
FGFR4
  %Inh: 0%
FGR
  %Inh: 97.1%
FLT1
  %Inh: 89%
FLT3-autoinhibited
  %Inh: 15%
FLT3
  %Inh: 51%
FLT4
  %Inh: 38%
FRK
  %Inh: 76%
FYN
  %Inh: 66%
GAK
  %Inh: 14%
GCN2(Kin.Dom.2,S808G)
  %Inh: 1%
GRK1
  %Inh: 5%
GRK2
  %Inh: 0%
GRK3
  %Inh: 0%
GRK4
  %Inh: 5%
GRK7
  %Inh: 0%
GSK3A
  %Inh: 0%
GSK3B; [1]
  %Inh: 6%

## Cl.Cl.NCC(C(=O)Nc1cc(Br)c(-c2ccnc3[nH]ccc23)s1)c1ccccc1 (centres unmarked) [GSK1269851]
FGFR1
  %Inh: 30%
FGFR2
  %Inh: 8%
FGFR3
  %Inh: 27%
FGFR4
  %Inh: 44%
FGR
  %Inh: 55%
FLT1
  %Inh: 16%
FLT3-autoinhibited
  %Inh: 20%
FLT3
  %Inh: 86%
FLT4
  %Inh: 0%
FRK
  %Inh: 12%
FYN
  %Inh: 30%
GAK
  %Inh: 83%
GCN2(Kin.Dom.2,S808G)
  %Inh: 0%
GRK1
  %Inh: 56%
GRK2
  %Inh: 13%
GRK3
  %Inh: 62%
GRK4
  %Inh: 86%
GRK7
  %Inh: 13%
GSK3A
  %Inh: 0%
GSK3B; [1]
  %Inh: 7%

## COc1cccc(C(=O)Nc2cccc(Oc3ccc4nc(NC(=O)C5CC5)cn4n3)c2)c1
FGFR1
  %Inh: 22%
FGFR2
  %Inh: 88%
FGFR3
  %Inh: 41%
FGFR4
  %Inh: 48%
FGR
  %Inh: 98%
FLT1
  %Inh: 99.9%
FLT3-autoinhibited
  %Inh: 24%
FLT3
  %Inh: 89%
FLT4
  %Inh: 100%
FRK
  %Inh: 94.9%
FYN
  %Inh: 84%
GAK
  %Inh: 33%
GCN2(Kin.Dom.2,S808G)
  %Inh: 22%
GRK1
  %Inh: 17%
GRK2
  %Inh: 0%
GRK3
  %Inh: 0%
GRK4
  %Inh: 0%
GRK7
  %Inh: 0%
GSK3A
  %Inh: 8%
GSK3B; [1]
  %Inh: 10%

## COc1ccc(Nc2nccc(N3CCC(NC(=O)Nc4cccc(OC)c4)C3)n2)cc1 (centres unmarked) [GSK1379742]
FGFR1
  %Inh: 5%
FGFR2
  %Inh: 7%
FGFR3
  %Inh: 5%
FGFR4
  %Inh: 0%
FGR
  %Inh: 17%
FLT1
  %Inh: 36%
FLT3-autoinhibited
  %Inh: 20%
FLT3
  %Inh: 35%
FLT4
  %Inh: 0%
FRK
  %Inh: 8%
FYN
  %Inh: 0%
GAK
  %Inh: 23%
GCN2(Kin.Dom.2,S808G)
  %Inh: 6%
GRK1
  %Inh: 0%
GRK2
  %Inh: 0%
GRK3
  %Inh: 22%
GRK4
  %Inh: 0%
GRK7
  %Inh: 0%
GSK3A
  %Inh: 13%
GSK3B; [1]
  %Inh: 2%

## COc1cccc(-c2ccc3c(NC(=O)C4CC4)n[nH]c3n2)c1 [SB-710903]
FGFR1
  %Inh: 0%
FGFR2
  %Inh: 0%
FGFR3
  %Inh: 0%
FGFR4
  %Inh: 9%
FGR
  %Inh: 26%
FLT1
  %Inh: 8%
FLT3-autoinhibited
  %Inh: 0%
FLT3
  %Inh: 0%
FLT4
  %Inh: 1%
FRK
  %Inh: 0%
FYN
  %Inh: 0%
GAK
  %Inh: 3%
GCN2(Kin.Dom.2,S808G)
  %Inh: 1%
GRK1
  %Inh: 5%
GRK2
  %Inh: 0%
GRK3
  %Inh: 75%
GRK4
  %Inh: 0%
GRK7
  %Inh: 0%
GSK3A
  %Inh: 88%
GSK3B; 1 µM
  %Inh: 43%

## c1ccc(-c2n[nH]cc2Nc2ccnc3ccccc23)nc1 [GW694077]
FGFR1
  %Inh: 0%
FGFR2
  %Inh: 0%
FGFR3
  %Inh: 0%
FGFR4
  %Inh: 0%
FGR
  %Inh: 10%
FLT1
  %Inh: 26%
FLT3-autoinhibited
  %Inh: 8%
FLT3
  %Inh: 12%
FLT4
  %Inh: 11%
FRK
  %Inh: 0%
FYN
  %Inh: 36%
GAK
  %Inh: 100%
GCN2(Kin.Dom.2,S808G)
  %Inh: 0%
GRK1
  %Inh: 7%
GRK2
  %Inh: 0%
GRK3
  %Inh: 33%
GRK4
  %Inh: 81%
GRK7
  %Inh: 0%
GSK3A
  %Inh: 0%
GSK3B; [1]
  %Inh: 7%

## c1ccc(Oc2ccc(Nc3ccnc4cc(-c5ccc(CNCCN6CCOCC6)o5)ccc34)cc2)nc1 [GW567145]
FGFR1
  %Inh: 0%
FGFR2
  %Inh: 4%
FGFR3
  %Inh: 10%
FGFR4
  %Inh: 0%
FGR
  %Inh: 68%
FLT1
  %Inh: 3%
FLT3-autoinhibited
  %Inh: 8%
FLT3
  %Inh: 91%
FLT4
  %Inh: 0%
FRK
  %Inh: 13%
FYN
  %Inh: 57%
GAK
  %Inh: 82%
GCN2(Kin.Dom.2,S808G)
  %Inh: 0%
GRK1
  %Inh: 0%
GRK2
  %Inh: 0%
GRK3
  %Inh: 48%
GRK4
  %Inh: 0%
GRK7
  %Inh: 0%
GSK3A
  %Inh: 6%
GSK3B; [1]
  %Inh: 0%

## Nc1ncc(-c2cccnc2)c2scc(-c3ccc4c(c3)CCN4C(=O)Cc3ccccc3)c12 [GSK683281]
FGFR1
  %Inh: 31%
FGFR2
  %Inh: 10%
FGFR3
  %Inh: 7%
FGFR4
  %Inh: 12%
FGR
  %Inh: 25%
FLT1
  %Inh: 47%
FLT3-autoinhibited
  %Inh: 5%
FLT3
  %Inh: 83%
FLT4
  %Inh: 35%
FRK
  %Inh: 6%
FYN
  %Inh: 32%
GAK
  %Inh: 23%
GCN2(Kin.Dom.2,S808G)
  %Inh: 75%
GRK1
  %Inh: 0%
GRK2
  %Inh: 0%
GRK3
  %Inh: 0%
GRK4
  %Inh: 22%
GRK7
  %Inh: 0%
GSK3A
  %Inh: 24%
GSK3B; [1]
  %Inh: 29%

— publication PMC5540273 (PLoS ONE, 2017)
